Compounds with a hit are over-represented: about 7.5% of the library has one in this group of screens.
Rab9 promoter act = Rab9 promoter activation; Huh7 Rab9 promoter-luciferase reporter, luminescence, 24 h; Potency, µM (top dose mostly 9.22 µM), most hits filed as activators; 320,000 compounds, 2.8% hits; also: nearly all actives have a fitted effect of over 60% in size
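Huh7 cells stably carrying a Rab9 promoter-luciferase reporter, 1500 cells per well in OP-MEM I with 10% FBS, treated with compound 24 hours at 37C. Luciferase activity read by luminescence after 10 minutes with Amplite reagent.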
ELG1 genotoxic = genotoxicity induction in ELG1-luciferase HEK293T cells; HEK293T ELG1-luciferase reporter, luminescence, 16 h; 330,000 compounds, 1.3% hits; AID 504466; Potency, µM (series often up to 46 µM), hits mostly activators; also: nearly all actives have a fitted effect of over 60% in size
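DMSO vehicle served as control against compound-treated ELG1-luciferase HEK293T cells; exposure lasted 16 hr at 37 °C and 5% CO2, followed by ONE-Glo luminescence detection after 30 min.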
SMN2 splice enh = increases expression of the SMN2 splice variant; AID 1458; HEK293 SMN2-luciferase splicing reporter, luminescence, 30-36 h; 210,000 compounds, 2.8% hits; Potency, µM (series often up to 46.1 µM), hits mostly activators; also: nearly all actives have a fitted effect of over 55% in size
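HEK293 cells carry an SMN2 […]–luciferase reporter in which exon 7 inclusion puts luciferase in frame. Cells were plated 10-12 h before compound addition, then incubated 30-36 h at 37C. ONE-Glo luminescence was read; sodium butyrate at 4.5 mM final served as control.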
NPC1 prom act = NPC1 promoter activation; Huh7 NPC1 promoter luciferase reporter, 24 h; Potency, µM (highest dose often 9.22 µM), usual class: activators; 320,000 compounds, 2.4% hits; AID 485313; also: nearly all actives have a fitted effect of over 60% in size
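Huh7 cells stably carrying NPC1 promoter–luciferase, plated in Opti-MEM with 10% FBS for 2 h, were exposed to compound in DMSO for 24 h at 37 °C; luciferase reagent was added for 10 min and luminescence read.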
Luc counter = counter-screen: inhibitors of Kinase-Glo firefly luciferase; Kinase-Glo luciferase, ATP luminescence, 8 min; 200,000 compounds, 0.28% hits; Potency, µM (doses to about 38.3 µM), most hits filed as inhibitors; also: nearly all actives have a fitted effect of over 60% in size
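Inhibition of Kinase-Glo luciferase light generation was assessed at 10 uM ATP in pH 7.2 imidazole buffer, with luminescence measured after eight minutes at ambient temperature.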
FLuc modulator = firefly luciferase modulation, counter-screen for miR-21 project | purified FLuc, Km substrates, luminescence inhibition | Potency, µM (top dose mostly 57.5 µM), hits mostly inhibitors | 360,000 compounds, 6.9% hits | AID 588342; also: nearly all actives have a fitted effect of over 55% in size
Target sequence (P08659 whole entry, looked up): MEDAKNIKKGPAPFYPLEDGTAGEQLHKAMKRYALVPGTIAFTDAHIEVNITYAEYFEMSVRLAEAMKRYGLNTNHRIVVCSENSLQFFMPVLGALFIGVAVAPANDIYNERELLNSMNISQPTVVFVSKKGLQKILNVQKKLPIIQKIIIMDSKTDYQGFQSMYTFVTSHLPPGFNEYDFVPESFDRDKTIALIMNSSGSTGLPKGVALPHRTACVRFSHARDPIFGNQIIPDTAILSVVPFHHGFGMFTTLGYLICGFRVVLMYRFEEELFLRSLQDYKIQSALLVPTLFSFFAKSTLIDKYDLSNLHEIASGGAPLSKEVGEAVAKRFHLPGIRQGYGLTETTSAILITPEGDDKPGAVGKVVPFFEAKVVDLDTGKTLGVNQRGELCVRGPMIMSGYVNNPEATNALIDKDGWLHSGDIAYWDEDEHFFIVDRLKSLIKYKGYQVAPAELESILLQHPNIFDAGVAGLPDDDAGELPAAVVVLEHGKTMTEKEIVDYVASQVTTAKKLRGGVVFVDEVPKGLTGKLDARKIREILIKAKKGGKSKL
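Biochemical qHTS of compounds, final roughly 60 µM downward over six points, against 10 nM purified firefly luciferase using Km concentrations of substrates (10 uM D-luciferin, 10 uM ATP) in Tris acetate pH 7.5 buffer; luminescence output.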
Each line names hits and unclear results; the compound was inactive in the other large screens. Calls follow the shape of the dose curve; as a rule, active = well fitted curve in the direction sought with a large enough effect; inconclusive = small, poorly fitted or top-dose-only effect, or another doubt; inactive = no such curve, though single readings can be large; an effect the other way counts as inactive or inconclusive.

Cc1ccc(COc2ccc(-c3nnco3)cc2)cc1	Rab9 promoter act 3.5µM, ELG1 genotoxic inconclusive, NPC1 prom act 2.2µM, FLuc modulator 9.5µM (no result: SMN2 splice enh, Luc counter)
CC(C)c1c(C(=O)N/N=C/c2ccsc2)nnn1-c1nonc1N	FLuc modulator 21µM (no result: SMN2 splice enh, Luc counter)
COc1ccc(-c2nc(-c3cccs3)no2)cc1	Rab9 promoter act 0.1µM, ELG1 genotoxic inconclusive, NPC1 prom act 0.316µM, FLuc modulator 0.0849µM (no result: SMN2 splice enh, Luc counter)
Cc1csc(NC(=O)c2cc(C)nc3ccccc23)n1	none
C=CCOc1ccc(/C(O)=C2/C(=O)C(=O)N(CCCn3ccnc3)C2c2cccs2)cc1 (stereo not drawn)	Rab9 promoter act inconclusive, FLuc modulator 15.1µM
O=C(NNc1nc(-c2ccccc2)cs1)c1ccco1	FLuc modulator inconclusive
O=c1nc(NCc2ccco2)sc2ncccc12	none (no result: SMN2 splice enh)
COc1cc(C)ccc1OCc1cc(C(=O)N2CCC(c3ccc(F)cc3)C2)no1 (stereo not drawn)	Rab9 promoter act 2.2µM, ELG1 genotoxic inconclusive, NPC1 prom act 2.2µM, FLuc modulator 7.6µM (no result: SMN2 splice enh, Luc counter)
CSCC[C@H](NC(=O)Nc1ccc(S(N)(=O)=O)cc1)C(=O)O	none (no result: SMN2 splice enh, Luc counter)
Cc1ccc(-n2nc(CO)c(C(=O)NCCc3ccccc3)n2)cc1C	none (no result: Rab9 promoter act, ELG1 genotoxic, NPC1 prom act, Luc counter)
COc1cccc(N2CCN(C(=O)c3ccc4nc(N5CCCCC5)sc4c3)CC2)c1	Rab9 promoter act inconclusive, ELG1 genotoxic inconclusive, NPC1 prom act inconclusive, FLuc modulator 19µM
Cc1ccc(Nc2nc(=O)c3cccnc3s2)cc1	Rab9 promoter act 2.51µM, ELG1 genotoxic inconclusive, NPC1 prom act 3.16µM, FLuc modulator 12µM
Cc1ccccc1-c1nnc(-c2ccccc2C)o1	Rab9 promoter act inconclusive, ELG1 genotoxic inconclusive, SMN2 splice enh 22µM, NPC1 prom act inconclusive, FLuc modulator 6.7µM
O=C(NCCNC(=O)c1ccc(-c2ccc(Cl)c(Cl)c2)o1)c1cnccn1	FLuc modulator 15µM (no result: SMN2 splice enh, Luc counter)
CC(C)Oc1ccc(C(=O)N(Cc2ccco2)c2ccccn2)cc1	none (no result: Rab9 promoter act, ELG1 genotoxic, SMN2 splice enh, NPC1 prom act, Luc counter)
O=C(NC(=S)Nc1ccc(O)cc1)c1ccccc1Cl	Rab9 promoter act 4µM, ELG1 genotoxic inconclusive, SMN2 splice enh inconclusive, NPC1 prom act inconclusive, FLuc modulator inconclusive
O=C(OCC(=O)N1CCC(Cc2ccccc2)CC1)c1ccccc1F	FLuc modulator 4.26µM (no result: SMN2 splice enh, Luc counter)
Nc1nc(N)c(S(=O)(=O)c2ccccc2)c(Nc2ccc(Br)cc2)n1	none (no result: Rab9 promoter act, ELG1 genotoxic, NPC1 prom act, Luc counter)
O=C(c1ccco1)N1CCN(c2nc(-c3ccc(F)cc3)cs2)CC1	FLuc modulator 24µM (no result: SMN2 splice enh)
CCc1nnc(NC(=O)c2cccnc2SC)s1	none
Cc1c(CCC(=O)N[C@@H](C)C(=O)O)c(=O)oc2c(C)c3oc4c(c3cc12)CCCC4	FLuc modulator inconclusive (no result: SMN2 splice enh, Luc counter)
Cc1cc(C)cc(OCC(=O)N(Cc2ccccc2)C2CCS(=O)(=O)C2)c1 (stereo not drawn)	none (no result: SMN2 splice enh, Luc counter)
O=[N+]([O-])c1cccnc1Oc1ccc(C2SCCS2)cc1	Rab9 promoter act inconclusive, ELG1 genotoxic inconclusive, NPC1 prom act inconclusive, FLuc modulator 21µM (no result: SMN2 splice enh, Luc counter)
CCC(CC)c1nnc(NC(=O)c2ccc3ccccc3n2)s1	Rab9 promoter act inconclusive, ELG1 genotoxic inconclusive, SMN2 splice enh 13µM, NPC1 prom act inconclusive, FLuc modulator 5.4µM
COc1ccc(-n2c(C)cc(C(=O)COC(=O)c3cc(NC(=O)c4cccs4)c(OC)c(OC)c3)c2C)cc1	none
COc1ccccc1-c1noc(-c2cccs2)n1	Rab9 promoter act 2.24µM, ELG1 genotoxic inconclusive, SMN2 splice enh 11.2µM, NPC1 prom act 1.58µM, FLuc modulator 7.57µM
COc1ccc(CCNC(=O)CCCCn2c(=O)c3ccccc3n(Cc3ccc(F)cc3Cl)c2=O)cc1OC	none (no result: Rab9 promoter act, ELG1 genotoxic, NPC1 prom act, Luc counter)
CCCCNC(=S)N1CCN(c2nc3ccccc3s2)CC1	none (no result: SMN2 splice enh)
COc1ccc2nc(NC(=O)CSc3n[nH]c(N)n3)sc2c1	Rab9 promoter act inconclusive, ELG1 genotoxic 15µM, NPC1 prom act inconclusive, FLuc modulator 9.5µM (no result: SMN2 splice enh, Luc counter)
CSc1ccccc1NC(=O)c1cc(C(C)C)on1	Rab9 promoter act inconclusive, ELG1 genotoxic 12µM, NPC1 prom act inconclusive, FLuc modulator 21µM
O=C(COc1ccc(Cl)cc1)Nc1ncccn1	ELG1 genotoxic 21µM, FLuc modulator 19µM
Cc1cn2c(N)c(C=C3C=C(Cl)C(=O)C(Cl)=C3)c(=O)nc2s1	FLuc modulator 17µM
C[C@H](NC(=O)c1nc[nH]c1C(=O)N1CCNCC1)C(=O)OCc1ccccc1	none (no result: SMN2 splice enh, Luc counter)
O=c1[nH]c2cc3ccccc3cc2nc1C(F)(F)F	none
COc1ccc(-c2nc3c4ccccc4ccn3c2C=O)cc1	none
Cc1cc(C)n(C(=O)CNC(=O)Cc2ccccc2)n1	none
Cc1ccccc1-c1nnc(-c2ccc(Br)cc2)o1	Rab9 promoter act inconclusive, ELG1 genotoxic 9.2µM, SMN2 splice enh inconclusive, NPC1 prom act inconclusive, FLuc modulator inconclusive
COC(=O)C1=C(O)/C(=C\c2ccc(CNC(=O)C(=O)Nc3ccc(C)cc3)o2)N=C1C	FLuc modulator 6.7µM
O=C(Nc1ccc2c(c1)CCCN2C(=O)c1cccs1)c1ccccc1C(F)(F)F	none (no result: Rab9 promoter act, ELG1 genotoxic, SMN2 splice enh, NPC1 prom act, Luc counter)
O=C1NC(=S)S/C1=C/c1ccc(Oc2cnccn2)cc1	Rab9 promoter act inconclusive, FLuc modulator 21µM
CCCOc1ccc(CNC(=S)Nc2ccccc2)cc1Cl	none (no result: SMN2 splice enh, Luc counter)
O=[N+]([O-])c1cccc(-c2noc(-c3cccs3)n2)c1	Rab9 promoter act 2.51µM, ELG1 genotoxic 14.6µM, NPC1 prom act 3.55µM, FLuc modulator 2.69µM (no result: SMN2 splice enh, Luc counter)
Cc1noc(C)c1COC(=O)/C=C/c1ccccc1Cl	FLuc modulator inconclusive
